# Measurements as given in PubChem BioAssay (Tox21).
# Records with an inconclusive call do not appear. Active and inactive are the calls of the source. The call rests on the fitted dose curve; in most records, active means well fitted cell-killing curve with a large enough effect in the repeat runs; inconclusive means weak or mixed curves, or effect the other way; inactive means flat fitted curve, though single readings scatter.
# Test: cAMP Responsive Elements (CRE) small molecule antagonists, cell-based qHTS assay: qHTS cell viability counter screen (AID 2060913); further: nearly all actives have a fitted effect of over 40% in size
# Conditions: CRE-bla HEK293T viability, CellTiter-Glo luminescence, 5 h; series mostly up to 92.4 µM; viability change, negative = cytotoxic: at the top concentration
# Outline: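 Cytotoxicity counter screen multiplexed with the CRE-bla antagonist read: HEK293T cells in DMEM with dialyzed FBS and 25 mM HEPES were treated 3 hrs under 0.25 uM final NKH477, then viability measured by CellTiter-Glo luminescence.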
# On the % scale 0 is the no-effect control and ±100 the full control effect; potency means the concentration at half of the fitted maximal effect.
SMILES,Potency,"viability change, negative = cytotoxic"
NNc1nncc2ccccc12,inactive,–
CC(=O)OC(C(=O)c1ccccc1)c1ccccc1 (stereo not given),–,1.22% (inactive)
CCCCC(=O)OCC(=O)[C@H]1[C@H](C)C[C@H]2[C@@H]3C[C@H](F)C4=CC(=O)C=C[C@]4(C)[C@@]3(F)[C@@H](O)C[C@@]21C,–,-1.08% [at 42.5 µM] (inactive)
COc1ccc(-c2coc3cc(O)ccc3c2=O)cc1,–,0.366% (inactive)
c1ccc(CNCc2ccccc2)cc1,–,-0.623% (inactive)
CCOC(=O)c1ccc(C2CCC(NC[C@H](O)COc3ccc(O)c(NS(C)(=O)=O)c3)CC2)cc1 (stereo not given in full),–,-21.9% (inactive)
CC1=CC2C3CC(C=C3C)C2C1 (stereo not given),inactive,–
COS(=O)(=O)O,–,0.152% (inactive)
O=C(O)c1cccc(C(=O)O)c1C(=O)O,–,-3.66% (inactive)
CCCOCC(C)O (stereo not given),inactive,–
O=C1OC2(c3ccccc31)c1ccc(O)c(Br)c1Oc1c2ccc(O)c1Br,–,-11.7% (inactive)
COc1cc(C(C)(C)C)c(O)c(C(C)(C)C)c1,–,-13% (inactive)
CCN1CCN(C(=O)N[C@@H](C(=O)N[C@@H]2C(=O)N3C(C(=O)O)=C(CSc4nnnn4C)CS[C@H]23)c2ccc(O)cc2)C(=O)C1=O,–,0.171% [at 42.5 µM] (inactive)
O=c1c(O)c(O)c1=O,–,6.01% (inactive)
C=C(C)C(=O)OCCCCCCCCCCOC(=O)C(=C)C,–,0.0871% (inactive)
O=C(Nc1ccc(Cl)cc1)Nc1ccc(Cl)c(C(F)(F)F)c1,26.6 µM (active),–
CC(C)SCc1ccco1,–,11.5% [at 42.5 µM] (inactive)
CCC(C)N(C)C(=O)c1cc2ccccc2c(-c2ccccc2Cl)n1 (stereo not given),–,6.22% [at 42.5 µM] (inactive)
CC[C@H]1CN2CCc3cc(OC)c(OC)cc3[C@@H]2C[C@@H]1C[C@H]1NCCc2cc(OC)c(OC)cc21,–,-0.502% (inactive)
CC(C)=CC=O,–,-0.444% (inactive)

SMILES,Potency,"viability change, negative = cytotoxic"
C=CC(C)C#N (stereo not given),–,5.73% (inactive)
CCOc1cccc(N)c1,–,2.01% (inactive)
CCOC(=O)c1ccccc1OC,–,5.14% (inactive)
CCCCCCC,–,-0.372% (inactive)
CC/C=C\CCOC(=O)CCCCC,–,4.7% (inactive)
CN(C)c1ccc(C=O)cc1,–,2.09% (inactive)
C[N+](C)(C)CC(O)CCl (stereo not given),–,-4.51% (inactive)
NC(N)=NCCN1CCCCCCC1,–,0.247% [at 0.349 µM] (inactive)
Cc1cc(C)c(C=O)c(C)c1,–,12.7% (inactive)
O=S(=O)(O)CC(O)CCl (stereo not given),–,10.2% (inactive)
CCCCCCCCCCCCI,–,4.04% (inactive)
CCCCCCCCCCCCCCCC(=O)OCC,–,3.46% (inactive)
CCC(C)(O)CCCC(C)C (stereo not given),inactive,–
Cc1ccccc1Br,–,-1.04% (inactive)
CCCCCCCC(=O)OCCCCCC,–,-0.487% (inactive)
O=Nc1ccc(O)cc1,inactive,–
CCCCCCCCCCCCCC(=O)OC(C)C,inactive,–
CCCCOc1ccc(CC(=O)NO)cc1,–,3.69% [at 42.5 µM] (inactive)
Nc1ccc(Oc2ccc(N)c(N)c2)cc1,–,11.3% (inactive)
Oc1cccc(O)c1,inactive,–

# Test: cAMP Responsive Elements (CRE) small molecule agonists, cell-based qHTS assay: qHTS cell viability counter screen (AID 2060914);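 further: viability read after 3 h of compound exposure; nearly all actives have a fitted effect of over 50% in size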
# Conditions: CRE-bla HEK293T viability, CellTiter-Glo luminescence, 5 h; series mostly up to 92.4 µM; activity change, negative = cytotoxicity: at the top concentration
# Outline: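 CRE-bla HEK293T cells in 10% dialyzed FBS medium were exposed to compounds for 3 h at 37C after 18 h plating. CellTiter-Glo was then added in the same wells, and luminescence was read after 30 min at room temperature.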
SMILES,Potency,"activity change, negative = cytotoxicity"
NNc1nncc2ccccc12,inactive,–
CC(=O)OC(C(=O)c1ccccc1)c1ccccc1 (stereo not given),–,0.801% (inactive)
CCCCC(=O)OCC(=O)[C@H]1[C@H](C)C[C@H]2[C@@H]3C[C@H](F)C4=CC(=O)C=C[C@]4(C)[C@@]3(F)[C@@H](O)C[C@@]21C,–,-2.3% [at 42.5 µM] (inactive)
COc1ccc(-c2coc3cc(O)ccc3c2=O)cc1,–,1.29% (inactive)
c1ccc(CNCc2ccccc2)cc1,–,-5.73% (inactive)
CCOC(=O)c1ccc(C2CCC(NC[C@H](O)COc3ccc(O)c(NS(C)(=O)=O)c3)CC2)cc1 (stereo not given in full),–,9.29% (inactive)
CC1=CC2C3CC(C=C3C)C2C1 (stereo not given),inactive,–
COS(=O)(=O)O,–,-2.09% (inactive)
O=C(O)c1cccc(C(=O)O)c1C(=O)O,–,-2.74% (inactive)
CCCOCC(C)O (stereo not given),inactive,–
O=C1OC2(c3ccccc31)c1ccc(O)c(Br)c1Oc1c2ccc(O)c1Br,–,14.4% (inactive)
COc1cc(C(C)(C)C)c(O)c(C(C)(C)C)c1,–,-14.8% (inactive)
CCN1CCN(C(=O)N[C@@H](C(=O)N[C@@H]2C(=O)N3C(C(=O)O)=C(CSc4nnnn4C)CS[C@H]23)c2ccc(O)cc2)C(=O)C1=O,–,-9.89% [at 42.5 µM] (inactive)
O=c1c(O)c(O)c1=O,–,-17.1% (inactive)
C=C(C)C(=O)OCCCCCCCCCCOC(=O)C(=C)C,–,4.61% (inactive)
O=C(Nc1ccc(Cl)cc1)Nc1ccc(Cl)c(C(F)(F)F)c1,23.7 µM (active),–
CC(C)SCc1ccco1,–,-3.12% [at 42.5 µM] (inactive)
CCC(C)N(C)C(=O)c1cc2ccccc2c(-c2ccccc2Cl)n1 (stereo not given),–,3.1% [at 42.5 µM] (inactive)
CC[C@H]1CN2CCc3cc(OC)c(OC)cc3[C@@H]2C[C@@H]1C[C@H]1NCCc2cc(OC)c(OC)cc21,–,10.2% (inactive)
CC(C)=CC=O,–,1.6% (inactive)

SMILES,Potency,"activity change, negative = cytotoxicity"
C=CC(C)C#N (stereo not given),–,0.0155% (inactive)
CCOc1cccc(N)c1,–,3.39% (inactive)
CCOC(=O)c1ccccc1OC,–,-5.06% (inactive)
CCCCCCC,–,-6.11% (inactive)
CC/C=C\CCOC(=O)CCCCC,–,0.743% (inactive)
CN(C)c1ccc(C=O)cc1,–,13.2% (inactive)
C[N+](C)(C)CC(O)CCl (stereo not given),–,-12.8% (inactive)
NC(N)=NCCN1CCCCCCC1,–,-6.13% [at 0.349 µM] (inactive)
Cc1cc(C)c(C=O)c(C)c1,–,-0.791% (inactive)
O=S(=O)(O)CC(O)CCl (stereo not given),–,1.94% (inactive)
CCCCCCCCCCCCI,–,-2.67% (inactive)
CCCCCCCCCCCCCCCC(=O)OCC,–,12.7% (inactive)
CCC(C)(O)CCCC(C)C (stereo not given),inactive,–
Cc1ccccc1Br,–,0.401% (inactive)
CCCCCCCC(=O)OCCCCCC,–,-2.26% (inactive)
O=Nc1ccc(O)cc1,inactive,–
CCCCCCCCCCCCCC(=O)OC(C)C,inactive,–
CCCCOc1ccc(CC(=O)NO)cc1,–,-2.98% [at 42.5 µM] (inactive)
Nc1ccc(Oc2ccc(N)c(N)c2)cc1,–,16.7% (inactive)
Oc1cccc(O)c1,inactive,–
